# Only a selection was taken, and the strongest signals are over-represented in it overall.
# B1: F17-L (Escherichia coli) (protein)
# chain: GPDDYVPSQIAVNTSTLPGVVIGPADAHTYPRVIGELAGTSNQYVFNGGAIALMRGKFTPALPKIGSITYTFHQGNSRDSSDFDIYDIGVSGLGIIIGMAGYWPATPLVPINSSGIYIDPVGANTNPNTYNGATASFGARLFVAFVATGRLPNGYITIPTRQLGTILLEAKRTSLNNKGLTAPVMLNGGRIQVQSQTHHHHHH
# How the values were obtained:
# Experiment in all cases: glycan array binding signal (z-score within array); higher = stronger binding
# Conditions in all cases: glycan notation: IUPAC condensed, linker removed
# [1] = biological target: GlcNAc(b1-4)GlcNAc(b1-4)GlcNAc
# Outline: (§1)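 Glycan array data were curated from 3228 arrays in the Consortium for Functional Glycomics database and kept only where the protein sequence was available. Glycan names were converted to IUPAC-condensed notation, and columns mapping to the same glycan were averaged. The binding signal is a within-array Z-score, averaged across arrays of the same protein sequence at different concentrations or buffers and across linkers. Negative Z-scores can be read as non-binding.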
# [2] = biological target: GlcNAc(b1-6)Gal(b1-4)GlcNAc
# Outline: as §1
# [3] = biological target: Kdn(a2-3)Gal(b1-4)Glc
# Outline: as §1
# [4] = biological target: Man(a1-2)Man(a1-3)[Man(a1-2)Man(a1-6)]Man
# Outline: as §1
# [5] = biological target: MurNAc(b1-4)GlcNAc
# Outline: as §1
# [6] = biological target: Neu5Ac(a2-3)Gal
# Outline: as §1
# [7] = biological target: Neu5Ac(a2-3)Gal(b1-3)GlcNAc(b1-4)Gal(b1-4)Glc
# Outline: as §1
# [8] = biological target: Neu5Ac(a2-3)Gal(b1-3)[Fuc(a1-4)]GlcNAc(b1-3)Gal(b1-4)[Fuc(a1-3)]GlcNAc
# Outline: as §1
# [9] = biological target: Neu5Ac(a2-3)Gal(b1-3)[Neu5Ac(a2-6)]GlcNAc(b1-3)[Fuc(a1-3)[Gal(b1-4)]GlcNAc(b1-6)]Gal(b1-4)Glc
# Outline: as §1
# [10] = biological target: Neu5Ac(a2-3)Gal(b1-3)]Neu5Ac(a2-3)Gal(b1-4)]GlcNAc
# Outline: as §1
# [11] = biological target: Neu5Ac(a2-3)Gal(b1-4)GlcNAc(b1-3)Gal(b1-4)GlcNAc(b1-6)[Gal(b1-3)]GalNAc
# Outline: as §1
# [12] = biological target: Neu5Ac(a2-3)Gal(b1-4)[Fuc(a1-3)]GlcNAc(b1-2)Man
# Outline: as §1
# [13] = biological target: Neu5Ac(a2-3)Gal(b1-4)[Fuc(a1-3)]GlcNAc(b1-3)Gal(b1-4)[Fuc(a1-3)]GlcNAc(b1-3)Gal(b1-4)[Fuc(a1-3)]GlcNAc
# Outline: as §1
# [14] = biological target: Neu5Ac(a2-3)Gal(b1-4)[Fuc(a1-3)]GlcNAc(b1-6)[Neu5Ac(a2-3)Gal(b1-3)]GalNAc
# Outline: as §1
# [15] = biological target: Neu5Ac(a2-6)Gal(b1-4)GlcNAc(b1-2)Man
# Outline: as §1
# [16] = biological target: Neu5Ac(a2-6)Gal(b1-4)GlcNAc(b1-3)Gal(b1-4)GlcNAc
# Outline: as §1
# [17] = biological target: Neu5Ac(a2-6)Gal(b1-4)GlcNAc(b1-3)Gal(b1-4)GlcNAc(b1-3)[Neu5Ac(a2-6)Gal(b1-4)GlcNAc(b1-3)Gal(b1-4)GlcNAc(b1-6)]GalNAc
# Outline: as §1
# [18] = biological target: Neu5Ac(a2-6)Gal(b1-4)GlcNAc(b1-3)Gal(b1-4)GlcNAc(b1-6)[Gal(b1-3)]GalNAc
# Outline: as §1
# [19] = biological target: Neu5Ac9Ac(a2-6)Gal(b1-4)GlcNAc
# Outline: as §1
# [20] = biological target: Neu5Gc(a2-8)Neu5Gc(a2-3)Gal(b1-4)GlcNAc(b1-3)Gal(b1-4)GlcNAc
# Outline: as §1
binder,measurement,setting,value
B1,glycan array binding signal (z-score),[1],-0.131
same,glycan array binding signal (z-score),[2],0.019
same,glycan array binding signal (z-score),[3],-0.136
same,glycan array binding signal (z-score),[4],-0.153
same,glycan array binding signal (z-score),[5],4.16
same,glycan array binding signal (z-score),[6],-0.099
same,glycan array binding signal (z-score),[7],-0.075
same,glycan array binding signal (z-score),[8],0.865
same,glycan array binding signal (z-score),[9],-0.114
same,glycan array binding signal (z-score),[10],0.01
same,glycan array binding signal (z-score),[11],-0.139
same,glycan array binding signal (z-score),[12],-0.12
same,glycan array binding signal (z-score),[13],-0.119
same,glycan array binding signal (z-score),[14],-0.152
same,glycan array binding signal (z-score),[15],-0.134
same,glycan array binding signal (z-score),[16],-0.069
same,glycan array binding signal (z-score),[17],-0.014
same,glycan array binding signal (z-score),[18],-0.112
same,glycan array binding signal (z-score),[19],-0.133
same,glycan array binding signal (z-score),[20],-0.129

# Reference: the supplement of paper PMC8728848
